From PubChem BioAssay (NCATS)
Records with an inconclusive call do not appear. Entries that show only a call come without a potency. Calls of active or inactive are those of the source. Calls follow the shape of the dose curve; as a rule, active = well fitted curve in the direction sought with a large enough effect; inconclusive = small, poorly fitted or top-dose-only effect, or another doubt; inactive = no such curve, though single readings can be large; an effect the other way counts as inactive or inconclusive. Where a SMILES comes first, the peptide text is derived from it. The star is where a group is joined. βNA = c1ccc2cc(N*)ccc2c1; Cbz = O=C(OCc1ccccc1)*

Columns and labels:
[1] = P-glycoprotein substrates identified in KB-3-1 adenocarcinoma cell line, qHTS therapeutic library screen (AID 1346986); also: nearly all actives have a fitted effect of over 60% in size
How it was run: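 Compounds were tested in dose-response against KB-3-1 and KB-8-5-11 cells at 37 degree C for 72 h, and viability was measured by luminescence. AC50 values came from curve fitting with class-based activity calls.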

[2] = P-glycoprotein substrates identified in KB-8-5-11 adenocarcinoma cell line, qHTS therapeutic library screen (AID 1346987); also: nearly all actives have a fitted effect of over 65% in size
How it was run: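 P-gp-mediated resistance screen: KB-8-5-11 cells treated 72 h with compounds in dose-response. CellTiter-Glo viability.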

Row | Structure (SMILES) | Potency [1] | Potency [2] | outcome [1] | outcome [2]
1 | CCCN(CCN1CCN(c2ccccc2OC)CC1)C1CCc2ncsc2C1 (centres undefined) | inactive | inactive |  | 
2 | CC(C)=C1CC2C(CCC2(C)O)C(C)(O)CC1=O (centres undefined) | inactive | inactive |  | 
3 | CC1=C(CO)C2(C)CCCC(C)(C)C2C(O)C1O (centres undefined) | inactive | inactive |  | 
4 | Cn1cc(CCn2cnc(-c3cnn(C)c3)c2-c2ccc(C#N)cc2)cn1 | inactive | inactive |  | 
5 | NC1(c2ccc(NC(=O)c3ccnc(-c4cc(C(=O)O)ccn4)c3)cc2)CC1 | inactive | inactive |  | 
6 | C[C@]12CC/C(=N\OCC(=O)O)C=C1CC[C@@H]1[C@@H]2[C@@H](O)C[C@@]2(C)[C@H]1CC[C@]2(O)C(=O)CO | inactive | inactive |  | 
7 | C[C@@H](CC[C@@H]1[C@@]2(C)CCCC(C)(C)C2CC[C@@]1(C)O)CC(=O)O (some centres undefined) | inactive | inactive |  | 
8 | CC1(C)C[C@H](O)C[C@@]2(C)[C@H]1[C@H](O)C=C1COC(=O)[C@@]12O | inactive | inactive |  | 
9 | CC/C=C\[C@H](O)[C@H](O)C1=C(C)C(=O)[C@]2(O1)C(=O)N[C@@](O)(C(=O)c1ccccc1)[C@@H]2O | inactive | inactive |  | 
10 | NC[C@@H]1O[C@@H](O[C@@H]2[C@@H](O[C@@H]3O[C@H](CO)[C@@H](O)[C@H]3O)[C@H](O)[C@@H](N)C[C@H]2N)[C@@H](N)[C@H](O)[C@H]1O |  |  | inactive [at 9.29 µM] | inactive [at 9.29 µM]
11 | CC(C)CC(NC(=O)OCc1ccccc1)C(=O)NC(CC(C)C)C(=O)NC(CCC(=O)O)C(=O)Nc1ccc2ccccc2c1 (stereo not drawn) (Cbz-Leu-Leu-Glu-βNA; configuration not given here) | inactive | inactive |  | 
12 | CCCC/C=C\CCCCCc1cc(=O)c2ccccc2n1C | inactive | inactive |  | 
13 | C[C@@]1(O)[C@H](O)[C@@H](CO)O[C@H]1n1cnc2c(=O)[nH]c(N)nc21 | inactive | inactive |  | 
14 | Cc1onc(-c2c(Cl)cccc2Cl)c1CC(=O)NCc1ccc(OCC(F)(F)F)nc1 | inactive | inactive |  | 
15 | COC(=O)C1=CO[C@@H](O[C@@H]2O[C@H](CO)[C@@H](O)[C@H](O)[C@H]2O)[C@@H]2[C@@H](C)[C@@H](O)C(O)[C@H]12 (some centres undefined) | inactive | inactive |  | 
16 | OC[C@H]1O[C@@H](OC[C@H]2O[C@@H](OCc3ccccc3)[C@H](O)[C@@H](O)[C@@H]2O)[C@H](O)[C@@H](O)[C@@H]1O | inactive | inactive |  | 
17 | CCC(C)C(=O)O[C@H]1C[C@](C)(O)[C@]23OC(C)(C)[C@H](C[C@H](OC(=O)c4ccccc4)[C@]2(COC(C)=O)[C@H]1OC(=O)C(C)CC)[C@H]3OC(C)=O (some centres undefined) | inactive | inactive |  | 
18 | Cc1cc(CNC(=O)c2cc(C(=O)NCc3ccc(F)c(C)c3)ncn2)ccc1F | inactive | inactive |  | 
19 | CCC/C=C/C=C/C1CC(O)C(O)C(=O)C1CO (centres undefined) | inactive | inactive |  | 
20 | CC(=O)OC1CC(=O)C2(C)C3CC4=C(OC(C)CC4=O)OC3(C)CCC2C1(C)C (centres undefined) | inactive | inactive |  | 
21 | COc1cc2nc(=NC(=O)c3cccnc3)n3c(c2cc1OC)NCC3 | inactive | inactive |  | 

Row | Structure (SMILES) | Potency [1] | Potency [2] | outcome [1] | outcome [2]
22 | O=C(/C=C/c1ccc(O)cc1)OC[C@H]1O[C@@H](O/C(=C\c2ccccc2)C(=O)O)[C@H](O)[C@@H](O)[C@@H]1O | inactive | inactive |  | 
23 | O=C(O)CCc1c(C(=O)O)[nH]c2cc(Cl)cc(Cl)c12 | inactive | inactive |  | 
24 | CC1(C)C=Cc2c(ccc3c2[N+]([O-])=C2C3(O)CC34NC(=O)C5(CCCN5C3=O)CC4C2(C)C)O1 (centres undefined) | inactive | inactive |  | 
25 | O=C(NCCN1CCCC1)c1cc(-c2ccc(CN3CCOCC3)cc2)nc2ccc(F)cc12 | inactive | inactive |  | 
26 | CC(=C\C(C)O)/C=C(\C)C(=O)CC1CC(CC(N)=O)CC(=O)O1 (centres undefined) | inactive | inactive |  | 
27 | CCC(C)/C=C(C)/C=C/C1=CC2=C(Cl)C(=O)C(C)(O)C(=O)C2(O)C(OC)O1 (centres undefined) | inactive | inactive |  | 
28 | COc1ccc(-c2ccn(CC[C@](C)(C(=O)NO)S(C)(=O)=O)c(=O)c2)c(F)c1 | inactive | inactive |  | 
29 | CC(=O)O[C@H]1[C@H](O[C@H]2CC[C@]34C[C@]35CC[C@]3(C)[C@@H]([C@@]6(C)CC[C@@H](C(C)(C)O)O6)[C@@H](O)C[C@@]3(C)[C@@H]5C[C@H](O[C@@H]3O[C@H](CO)[C@@H](O)[C@H](O)[C@H]3O)[C@H]4C2(C)C)OC[C@@H](OC(C)=O)[C@@H]1O | inactive | inactive |  | 
30 | COC(=O)C1=CO[C@@H](O[C@@H]2O[C@H](CO)[C@@H](O)[C@H](O)[C@H]2O)C2C1CC(O)C2C (some centres undefined) | inactive | inactive |  | 
31 | CCC(C)/C=C(C)/C=C/C1=CC2=C(Cl)C(=O)C(C)(OC(C)=O)C(=O)C2=CN1CCCCC(N)C(=O)O (centres undefined) | inactive | inactive |  | 
32 | Cc1ncc([N+](=O)[O-])n1C[C@H](O)CN1CCOCC1 | inactive | inactive |  | 
33 | COC(=O)C1=COC(OC2OC(CO)C(O)C(O)C2O)C2C(C)C(OC(C)=O)C(OC(=O)c3ccccc3)C12 (centres undefined) | inactive | inactive |  | 
34 | C=CCC1=C[C@]2(OC)[C@H](C)[C@@H](c3ccc(OC)c(OC)c3)O[C@]2(OC)CC1=O | inactive | inactive |  | 
35 | CC1(C)[C@@H]2CC=C(CO[C@@H]3O[C@H](CO[C@@H]4OC[C@H](O)[C@H](O)[C@H]4O)[C@@H](O)[C@H](O)[C@H]3O)[C@H]1C2 | inactive | inactive |  | 
36 | COC(=O)C1=COC(O[C@@H]2O[C@H](CO)[C@@H](O)[C@H](O)[C@H]2O)/C(=C\COC(=O)/C=C/c2ccccc2)C1CC(=O)OCCc1ccc(O)cc1 (some centres undefined) | inactive | inactive |  | 
37 | CC1=CC[C@@]2(C)CC[C@@](O)(C(C)C)[C@@H]2[C@@H](O)C1 | inactive | inactive |  | 
38 | COC(=O)C1=COC(OC2OC(CO)C(O)C(O)C2O)C2C(COC(=O)/C=C/c3ccc(O)cc3)C(O)C(O)C12 (centres undefined) | inactive | inactive |  | 
39 | O=C1OC(c2ccc(O)cc2)C(O)=C1Cc1ccccc1 (centres undefined) | inactive | inactive |  | 
40 | C=CC(C)(O)CC/C=C(\C)C(=O)O[C@@H]1[C@@H](O)[C@H](OC(C)(C=C)CC/C=C(\C)C(=O)O)O[C@H](CO)[C@H]1OC(=O)/C(C)=C/CCC(C)(O)C=C (some centres undefined) | inactive | inactive |  | 
41 | NC(=O)[C@H](Cc1ccccc1)NC(=O)[C@H](CCCN=C(N)N)NC(=O)C12CC3CC(CC(C3)C1)C2 |  |  | inactive [at 9.29 µM] | inactive [at 9.29 µM]
42 | C[C@@]12CC3(S(=O)(=O)O)OC(O1)[C@]1(COC(=O)c4ccccc4)[C@H]3C[C@]21O[C@@H]1O[C@H](CO)[C@@H](O)[C@H](O)[C@H]1O | inactive | inactive |  | 

Row | Structure (SMILES) | Potency [1] | Potency [2] | outcome [1] | outcome [2]
43 | O=C(O)/C=C/c1ccc2occc2c1O[C@@H]1O[C@H](CO)[C@@H](O)[C@H](O)[C@H]1O | inactive | inactive |  | 
44 | COc1c(-c2ccc(O)cc2)cc(OC)c2c1oc1cc(O)c(OC3OC(CO)C(O)C3O)cc12 (centres undefined) | inactive | inactive |  | 
45 | CC(C)C1NC(=O)C2CCCN2C1=O (centres undefined) | inactive | inactive |  | 
46 | C[C@@H](c1ccccc1)N(C(N)=NC#N)c1cccc2ncccc12 | inactive | inactive |  | 
47 | Cc1ccc(-c2c(-c3nn(C)c4ncnc(N5CCC(N6CCCCC6)C5)c34)cnn2C)cc1 (centres undefined) | inactive | inactive |  | 
48 | O=C(c1ccc(Cl)c([N+](=O)[O-])c1)N1CCN(c2ccccc2F)CC1 | inactive | inactive |  | 
49 | Cc1noc2c1-c1ccccc1C(c1ccc(Cl)cc1)=N[C@H]2CC(N)=O | inactive | inactive |  | 
50 | CC(C)=CCc1cc(O[C@@H]2O[C@H](CO[C@@H]3OC[C@](O)(CO)[C@H]3O)[C@@H](O)[C@H](O)[C@H]2O)ccc1O | inactive | inactive |  | 
51 | CC1(C)CC[C@]2(C(=O)O[C@@H]3O[C@H](CO[C@@H]4O[C@H](CO[C@@H]5O[C@H](CO)[C@H](O)[C@H](O)[C@H]5O)[C@@H](O)[C@H](O)[C@H]4O)[C@@H](O)[C@H](O[C@@H]4O[C@H](CO)[C@@H](O)[C@H](O)[C@H]4O)[C@H]3O)[C@H](O)C[C@]3(C)C(=CCC4[C@@]5(C)CC[C@H](O[C@@H]6OC[C@@H](O)[C@H](O)[C@H]6O)[C@@](C)(C(=O)O)C5CC[C@]43C)[C@@H]2C1 (some centres undefined) |  |  | inactive [at 9.29 µM] | inactive [at 9.29 µM]
52 | C=C1C(=O)OC[C@H]2C(C(=O)O)=CC3CC(C)(C)C[C@@]132 (some centres undefined) | inactive | inactive |  | 
53 | CC1(C)O[C@H]2CC(=O)OC[C@@]23C1=C(O)C(=O)[C@]1(C)C3CC[C@@]2(C)[C@H](c3ccoc3)OC(=O)[C@H]3O[C@]321 (some centres undefined) | inactive | inactive |  | 
54 | Cc1occc(=O)c1O[C@@H]1O[C@H](COC(=O)CC(C)(O)CC(=O)O)[C@@H](O)[C@H](O)[C@H]1O (some centres undefined) | inactive | inactive |  | 
55 | C=C[C@H]1[C@H](O[C@@H]2O[C@H](CO)[C@@H](O)[C@H](O)[C@H]2O)OC=C2C(=O)N3Cc4c([nH]c5ccccc5c4=O)[C@@H]3C[C@H]21 | inactive | inactive |  | 
56 | CC(C)(O)C1OC1C1=CC(=O)C2(C)OC2C1O (centres undefined) | inactive | inactive |  | 
57 | C=C(C)[C@@H]1CC[C@]2(C)CC[C@]3(C)C(CCC4[C@@]5(C)CC[C@H](O)C(C)(C)C5CC[C@]43C)C12 (some centres undefined) | inactive | inactive |  | 
58 | OC[C@@]1(O)CO[C@@H](OC[C@H]2O[C@@H](OCc3ccccc3)[C@H](O)[C@@H](O)[C@@H]2O)[C@@H]1O | inactive | inactive |  | 
59 | COc1cc(O[C@@H]2O[C@H](CO[C@H]3OC[C@](O)(CO)[C@H]3O)[C@@H](O)[C@H](O)[C@H]2O)cc(OC)c1O | inactive | inactive |  | 
60 | COC(=O)C1=CO[C@@H](O[C@@H]2O[C@H](CO)[C@@H](O)[C@H](O)[C@H]2O)[C@@H]2[C@@H](CO)[C@@H](O)C(O)[C@H]12 (some centres undefined) | inactive | inactive |  | 
61 | C/C(=C\CCC1(C)C2CC3C(C2)C31C)C(=O)O (centres undefined) | inactive | inactive |  | 
62 | CCC(C)C(C(=O)O)N1Cc2c(OCC=C(C)C)c(C)c(OC)c(C(=O)O)c2C1=O (centres undefined) | inactive | inactive |  | 
